Most compounds without a hit are left out; they make up all but 1% or so of the library.
V-ATPase pH: regulators of yeast V-ATPase proton pumping, primary screen, pHLuorin cytosolic pH fluorescence; AID 504577, 2011; S. cerevisiae; 350,000 compounds, 0.37% hits; response, % at 10 µM; in the data active = response mostly above about 7.3%, no sharp cut-off; inactive = mostly below about 5.4%; note: actives read high
Yeast superoxide: reduction of superoxide in aged yeast, primary screen, HTS; 330,000 compounds, 0.18% hits; superoxide response (% of plate mean), % at 10 µM; S. cerevisiae aged cells, superoxide DHE fluorescence; hits give low values;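 active = superoxide response under a set limit, about three screen SD below normal, cut at about 65% in these data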;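 note: yeast aged for seven days with compound at 30 °C before DHE staining; 100% = average MFI of all compound-treated wells on the plate with controls excluded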
hiPSC survival: enhancers of single-cell hiPSC survival, primary screen, ATPlite luminescence. 100% = ROCK inhibitor wells, 0% = DMSO. survival enhancement, % at 20 µM. 360,000 compounds, 0.044% hits. AID 602274, 2012; in the data active = survival enhancement above about 18%;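 note: cells exposed to compounds for 16 hours before the ATP read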
Fh CTSL1 inh: Fasciola hepatica cathepsin L1 inhibitors, primary screen, counter-screen for PFM18AAP inhibitor project, biochemical, QFRET, fluorogenic peptide substrate | recombinant F. hepatica cathepsin L1, Z-Leu-Arg-MCA fluorescence | inhibition, % at 5.96 µM | 300,000 compounds, 0.49% hits | AID 1906, 2009;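 active = inhibition above the mean of all tested compounds plus 3 SD, set per screening campaign, cut at about 17% in these data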;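 note: 0% = plate median of test compound wells and 100% = 1 µM Z-Phe-Ala-diazomethylketone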
V-ATPase pH SP: yeast V-ATPase proton pumping modulators, confirmation, S. cerevisiae, pH-sensitive GFP, second cherry-pick; shares compounds with V-ATPase pH; response, % at 10 µM; AID 602197, 2012; S. cerevisiae pHLuorin cytosolic pH, V-ATPase proton transport; 980 compounds, 2% hits; in the data active = response above about 24%;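 note: plate controls were vehicle wells for no effect and positive control wells for full effect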
* = called active by the depositor; x = no result given.

SMILES	V-ATPase pH	Yeast superoxide	hiPSC survival	Fh CTSL1 inh	V-ATPase pH SP
O=C(NCC(c1cccs1)N1CCOCC1)c1cc([N+](=O)[O-])cc([N+](=O)[O-])c1 (stereo not given)	-5	92	-1	6	x
O=C(COC(=O)c1cnc(Cl)c(Cl)c1)NCCC1=CCCCC1	65*	106	0	-7	5
Cn1c(SCC(=O)NC2(C#N)CCCCC2)nnc1-c1cccnc1	9.3*	84	0	0	1
COc1ccc(CCN2C(=O)C3C4CC(C5C(C(N)=O)=NOC45)C3C2=O)cc1OC (stereo not given)	15*	107	0	-2	1
COc1cccc(CNC(=O)CCC2CCCN(C(=O)c3ccc(C)nc3)C2)c1 (stereo not given)	9.9*	96	0	-1	4
CCc1ccc(OCc2cccc(C(=O)N/N=C\c3cnn(C)c3C)c2)cc1	0	x	0	x	x
COc1ccc(C)cc1S(=O)(=O)NCC(c1ccc2c(c1)OCO2)N1CCOCC1 (stereo not given)	11*	105	0	2	-4
NS(=O)(=O)c1ccc(CCNC(=O)CN2CCCCCC2)cc1	-1	101	-3	0	x
CNC(=O)c1ccc(Nc2nnc(-c3ccc(O)cc3)c3ccccc23)cc1	0	105	-1	3	x
CCc1noc(C)c1C(=O)N1CCN(S(=O)(=O)c2cccs2)CC1	7.1*	102	0	-5	1
CCn1c(SCC(=O)O)nc2sc3c(c2c1=O)CCC3	-2	102	3	-1	x
CCCN(C(=O)COC(=O)CCC(=O)c1ccccc1)c1c(N)n(Cc2ccccc2)c(=O)[nH]c1=O	9.1*	x	1	x	-1
CCOc1ccc(NC(=S)NCc2nc3ccccc3[nH]2)cc1	11*	105	2	0	-1
O=C(CCS(=O)(=O)c1cc(Br)cc2c1N(C(=O)C1CC1)CC2)N1CCN(c2ccccn2)CC1	8	100	2	1	x
COc1ccc(S(=O)(=O)N2CCN(Cc3c[nH]c4ccccc34)CC2)cc1	7.8*	96	-4	2	1
O=C(NCC1COc2ccccc2O1)c1ccc(Br)s1 (stereo not given)	-4	109	2	0	x
CC(C)N(C(=O)CSc1nnnn1C1CCCC1)C(C)C	8.1*	92	0	1	-2
Cc1cc(C)cc(NC(=O)COC(=O)CCCC2=NS(=O)(=O)c3ccccc3N2)c1	1	93	-1	-12	x
COCCN(C(=O)COC(=O)CCn1c(C)csc1=O)c1c(N)n(Cc2ccccc2)c(=O)[nH]c1=O	15*	122	1	-2	2
Cc1ccc(S(=O)(=O)/N=C(/Nc2ccc(O)c(C(=O)O)c2)c2ccccc2)cc1	12*	92	1	x	-1
Cc1ccc(C(C)C)cc1OCC(=O)NNC(=O)Nc1ccccc1	-3	92	0	-2	x
CCOC(=O)c1[nH]c(=O)c2ccccc2c1O	-6	131	-2	3	2
Cc1c(C(=O)NN)nn(-c2ccc(Cl)cc2)c(=O)c1C#N	1	127	0	2	-3
CSCCC(NC(=O)c1ccccc1)C(=O)N1CCN(C(=O)c2ccccc2)CC1 (stereo not given)	3	97	2	x	x
Cc1ccc(NS(=O)(=O)c2cc(C(=O)O)ccc2Cl)cc1	0	94	0	1	x
SMILES	V-ATPase pH	Yeast superoxide	hiPSC survival	Fh CTSL1 inh	V-ATPase pH SP
CC1CCN(C(=O)CCNS(=O)(=O)c2ccc(Cl)cc2)CC1	1	94	-1	2	x
COc1nn(-c2nc(-c3ccccc3)cc(C(F)(F)F)n2)cc1[N+](=O)[O-]	17*	103	1	-4	0
CN(C(=O)COC(=O)c1ccc(Cl)cc1N)C1CCS(=O)(=O)C1 (stereo not given)	11*	91	3	-7	-1
N#Cc1c(-c2ccccc2)c(C#N)c2nc3ccccc3n2c1N	9.1*	113	-2	6	-29
Cc1nc2ccccc2c(=O)n1/N=C/c1ccccc1	-1	114	3	0	x
COc1ccccc1CN1CC(C(=O)NCCc2ncccc2C)CCC1=O (stereo not given)	5	x	0	x	x
O[C@@H]1CN(C2CCN(Cc3ccccc3)CC2)CC[C@H]1N1CCCCCC1	11*	x	-1	x	0
CCCC(O)(c1ccc(OC)cc1)C(CN1CCOCC1)c1ccc(Cl)cc1 (stereo not given)	12*	92	0	4	2
CCC(C)NC(=O)CCSc1ccc(C)cc1 (stereo not given)	1	93	2	-2	x
COc1ccccc1C(=O)N1[C@@H](C(C)C)COc2cc(Br)ccc2S1(=O)=O	2	x	5	x	x
Cc1ccc(NC(=O)CSc2nnc(Cc3ccccc3)c(=O)[nH]2)c(C)c1	11*	97	0	-1	-1
CCC(C)c1ccc(S(=O)(=O)N2CCN(C(C)CC(=O)O)CC2)cc1 (stereo not given)	-2	106	2	-3	x
CCN(CC)C(=O)c1cc2cc([N+](=O)[O-])ccc2s1	19*	91	1	7	3
Cc1ccc(S(=O)(=O)O/N=C2\CCCc3ccccc32)cc1	12*	104	1	0	-2
O=C(Nc1ccc2nc3n(c(=O)c2c1)CCCCC3)C(=O)N1CCN(c2ccccc2)CC1	1	102	1	0	x
CN(CC(=O)Nc1ccccc1Br)C(=O)c1cc([N+](=O)[O-])ccc1N1CCOCC1	7.0*	91	0	8	-1
COCC#Cc1ccc2c(c1)O[C@@H](CN(C)S(=O)(=O)c1cccc(F)c1)[C@@H](C)CN([C@H](C)CO)S2(=O)=O	-2	x	-2	x	x
CC1=NOC(=O)/C1=C/c1ccc2c(c1)OCO2	11*	82	-2	3	-31
COc1ccc(C(=O)NCCn2cc(SCC(=O)NCC3CCCO3)c3ccccc32)cc1OC (stereo not given)	8.1*	101	0	-2	-3
Cc1cc(C)c(OCC(=O)Nc2nc3ccccc3[nH]2)c(C)c1	9.7*	104	-3	-2	-4
CC[C@@H]1CCCCc2ccccc2[C@@H](C(=O)C[C@@H](O)CC(C)=O)OC1=O	-2	89	4	x	x
COc1ccccc1N(C)S(=O)(=O)c1ccc(C(=O)OCC(=O)Nc2ccc(C(N)=O)cc2)cc1	0	96	0	x	x
O=C(NCc1ccc2c(c1)OCO2)c1cc2n(n1)C(C(F)(F)F)CC(c1ccc3c(c1)OCO3)N2 (stereo not given)	3	95	1	4	x
Cc1cccc(-n2ncc3c(N4CC(C)CC(C)C4)ncnc32)c1 (stereo not given)	6	92	0	1	x
CN1C(=O)N(C)C2(c3ccccc3)Nn3c(s/c(=C/c4ccccc4)c3=O)=NC12c1ccccc1 (stereo not given)	23*	97	-4	-1	0
O=C(NCCc1ccccc1)c1cccc([N+](=O)[O-])c1	2	116	1	1	x
